Test results from PubChem BioAssay AID1159580 (chemical genetic matrix, 2015).
In all, about 5,500 compounds went through this assay and about 2,000 (36%) were called active. About 18% were inconclusive and are not listed. Cut-off read from the data, not from the text of the source: active = normalized growth mostly below about 0.91 (no sharp cut-off); inconclusive = no clear call, values can overlap the other calls; inactive = mostly above about 0.92. The list shows a part of the results.

Assay: chemical genetic growth profiling, strain panel (AID 1159580);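 note: tested at 20 µM; growth read once vehicle control cultures reached saturation at 30 °C; 1 = growth at the plate median or of vehicle wells; lower values mean less growth of the strain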
Conditions: growth OD

Measured: normalized growth

CC(C)N(C(=O)CCl)c1ccccc1
inactive: S. cerevisiae deletion strains, locus YJR043C, strain POL32, active compounds read low 1.03 | S. cerevisiae deletion strains, locus YJR075W, strain HOC1, active compounds read low 1.04 | S. cerevisiae deletion strains, locus YKL009W, strain mrt4, active compounds read low 1.02 | S. cerevisiae deletion strains, locus YKL068W, active compounds read low 1.04 | S. cerevisiae deletion strains, locus YKL085W, strain MDH1 (second series), active compounds read low 1.03 | S. cerevisiae deletion strains, locus YKL085W, strain MDH1, active compounds read low 1.03 | S. cerevisiae deletion strains, locus YKL160W, strain elf1, active compounds read low 0.974 | S. cerevisiae deletion strains, locus YKL190W, strain CNB1, active compounds read low 1.03 | S. cerevisiae deletion strains, locus YKR001C, strain vps1, active compounds read low 1.07 | S. cerevisiae deletion strains, locus YKR026C, strain gcn3, active compounds read low 1.01 | S. cerevisiae deletion strains, locus YKR091W, strain srl3, active compounds read low 1.01 | S. cerevisiae deletion strains, locus YLL001W, strain dnm1, active compounds read low 0.992 | S. cerevisiae deletion strains, locus YLL026W, active compounds read low 1.01 | S. cerevisiae deletion strains, locus YLL041C, strain sdh2, active compounds read low 1.02 | S. cerevisiae deletion strains, locus YLR027C, strain aat2, active compounds read low 1.01 | S. cerevisiae deletion strains, locus YLR039C, strain RIC1, active compounds read low 1.2 | S. cerevisiae deletion strains, locus YLR058C, strain SHM2, active compounds read low 1.03 | S. cerevisiae deletion strains, locus YLR102C, strain apc9, active compounds read low 1 | S. cerevisiae deletion strains, locus YLR221C, strain rsa3, active compounds read low 1 | S. cerevisiae deletion strains, locus YLR258W, strain gsy2, active compounds read low 0.978 | S. cerevisiae deletion strains, locus YLR262C, strain YPT6 (second series), active compounds read low 1.14 | S. cerevisiae deletion strains, locus YLR262C, strain YPT6, active compounds read low 1.21 | S. cerevisiae deletion strains, locus YLR268W, strain sec22, active compounds read low 1.02 | S. cerevisiae deletion strains, locus YLR320W, strain mms22, active compounds read low 0.97 | S. cerevisiae deletion strains, locus YLR330W, strain CHS5, active compounds read low 1.02 | S. cerevisiae deletion strains, locus YLR342W, strain FKS1 (second series), active compounds read low 0.989 | S. cerevisiae deletion strains, locus YLR342W, strain FKS1, active compounds read low 1.03 | S. cerevisiae deletion strains, locus YLR370C, strain arc18, active compounds read low 1.03 | S. cerevisiae deletion strains, locus YLR371W, strain rom2, active compounds read low 1.01 | S. cerevisiae deletion strains, locus YLR384C, strain iki3, active compounds read low 1.01 | S. cerevisiae deletion strains, locus YML016C, strain PPZ1, active compounds read low 0.996 | S. cerevisiae deletion strains, locus YML032C, strain rad52, active compounds read low 1.01 | S. cerevisiae deletion strains, locus YML120C, strain ndi1, active compounds read low 0.986 | S. cerevisiae deletion strains, locus YML124C, strain tub3, active compounds read low 1.02 | S. cerevisiae deletion strains, locus YMR058W, strain fet3, active compounds read low 1 | S. cerevisiae deletion strains, locus YMR078C, strain ctf18, active compounds read low 1.01 | S. cerevisiae deletion strains, locus YMR129W, active compounds read low 1.01 | S. cerevisiae deletion strains, locus YMR205C, strain PFK2, active compounds read low 0.919 | S. cerevisiae deletion strains, locus YMR223W, strain ubp8, active compounds read low 1.02 | S. cerevisiae deletion strains, locus YMR231W, strain pep5, active compounds read low 0.992 | S. cerevisiae deletion strains, locus YMR263W, strain SAP30, active compounds read low 1.04 | S. cerevisiae deletion strains, locus YMR307W, strain GAS1, active compounds read low 0.99 | S. cerevisiae deletion strains, locus YNL067W, strain RPL9B, active compounds read low 1.04 | S. cerevisiae deletion strains, locus YNL071W, strain lat1, active compounds read low 0.922 | S. cerevisiae deletion strains, locus YNL128W, strain TEP1, active compounds read low 1.03 | S. cerevisiae deletion strains, locus YNL153C, strain GIM3, active compounds read low 1.03 | S. cerevisiae deletion strains, locus YNL209W, strain ssb2, active compounds read low 1.01 | S. cerevisiae deletion strains, locus YNL233W, strain BNI4, active compounds read low 1.03 | S. cerevisiae deletion strains, locus YNL248C, strain rpa49, active compounds read low 0.992 | S. cerevisiae deletion strains, locus YNL250W, strain rad50, active compounds read low 1.03 | S. cerevisiae deletion strains, locus YNL271C, strain bni1, active compounds read low 1.02 | S. cerevisiae deletion strains, locus YNL298W, strain CLA4, active compounds read low 1.03 | S. cerevisiae deletion strains, locus YNL307C, strain MCK1, active compounds read low 0.981 | S. cerevisiae deletion strains, locus YNL322C, strain KRE1 (second series), active compounds read low 1.04 | S. cerevisiae deletion strains, locus YNL322C, strain KRE1, active compounds read low 1.04 | S. cerevisiae deletion strains, locus YNR049C, strain mso1, active compounds read low 1.02 | S. cerevisiae deletion strains, locus YNR052C, strain pop2, active compounds read low 1.02 | S. cerevisiae deletion strains, locus YOL006C, strain TOP1, active compounds read low 1 | S. cerevisiae deletion strains, locus YOL012C, strain htz1 0.89 | S. cerevisiae deletion strains, locus YOL147C, strain pex11, active compounds read low 1 | S. cerevisiae deletion strains, locus YOR001W, strain rrp6, active compounds read low 0.983 | S. cerevisiae deletion strains, locus YOR061W, strain CKA2, active compounds read low 1.03 | S. cerevisiae deletion strains, locus YOR069W, strain VPS5, active compounds read low 1.01 | S. cerevisiae deletion strains, locus YOR070C, strain gyp1, active compounds read low 1.01 | S. cerevisiae deletion strains, locus YOR080W, strain dia2, active compounds read low 1.03 | S. cerevisiae deletion strains, locus YOR083W, strain WHI5, active compounds read low 0.976 | S. cerevisiae deletion strains, locus YOR106W, strain vam3, active compounds read low 0.958 | S. cerevisiae deletion strains, locus YOR136W, strain idh2, active compounds read low 1 | S. cerevisiae deletion strains, locus YOR144C, strain elg1, active compounds read low 1.02 | S. cerevisiae deletion strains, locus YOR184W, strain ser1, active compounds read low 1 | S. cerevisiae deletion strains, locus YOR265W, strain rbl2, active compounds read low 1.04 | S. cerevisiae deletion strains, locus YOR270C, strain vph1, active compounds read low 0.865 | S. cerevisiae deletion strains, locus YOR290C, strain snf2, active compounds read low 0.928 | S. cerevisiae deletion strains, locus YOR316C, strain cot1, active compounds read low 1.01 | S. cerevisiae deletion strains, locus YPL051W, strain arl3, active compounds read low 0.987 | S. cerevisiae deletion strains, locus YPL055C, strain LGE1, active compounds read low 1.03 | S. cerevisiae deletion strains, locus YPL078C, strain atp4, active compounds read low 0.973 | S. cerevisiae deletion strains, locus YPL106C, strain sse1, active compounds read low 1.14 | S. cerevisiae deletion strains, locus YPL240C, strain hsp82, active compounds read low 1 | S. cerevisiae deletion strains, locus YPL241C, strain CIN2, active compounds read low 1.02 | S. cerevisiae deletion strains, locus YPR119W, strain clb2, active compounds read low 1.01 | S. cerevisiae deletion strains, locus YPR141C, strain kar3, active compounds read low 1.03 | S. cerevisiae deletion strains, locus YPR163C, strain tif3, active compounds read low 1.03 | S. cerevisiae deletion strains, locus YPR167C, strain met16, active compounds read low 1.02 | S. cerevisiae deletion strains, strain wtn01, active compounds read low 1.02 | S. cerevisiae strains, strain wild type, active compounds read low 1.03
active: S. cerevisiae deletion strains, locus YLR357W, strain rsc2, active compounds read low 1.18 [resistant] | S. cerevisiae deletion strains, locus YLR418C, strain cdc73, active compounds read low 0.798 | S. cerevisiae deletion strains, locus YMR125W, strain sto1, active compounds read low 1.16 [resistant]
